From PubChem
HT1080-NT tox = kills 2HG-producing HT-1080-NT fibrosarcoma cells | HT-1080-NT fibrosarcoma viability, CellTiter-Glo ATP luminescence, 48 h | Potency, µM (series often up to 46.1 µM), for inactives: at the highest dose activity, negative = less viability, actives largely listed as cytotoxic | 360,000 tested, 1.6% active;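 also: NT is the 2HG producing partner of a matched IDH1 knockdown line; 0% = DMSO-treated cells and -100% = media-only wells without cells; nearly all actives have a fitted effect of over 55% in size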
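Viability of the 2HG-overproducing fibrosarcoma line after 48 hours of compound exposure at 37 degrees C was determined by luminescence with CellTiter-Glo, and concentration-effect curves were then fitted and categorized.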
HT1080 IDH1KD tx = toxicity to HT-1080 IDH1 knockdown cells (counter line); HT-1080 IDH1 knockdown viability, ATP luminescence, 48 h; Potency, µM (titrated, usually from 46.1 µM), without a hit: at the top dose activity, negative = toxicity, hits mostly cytotoxic; 360,000 tested, 2% active; AID 686971;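 also: 0% = DMSO wells and -100% = cell-free medium wells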
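Viability of IDH1-knockdown HT-1080 fibrosarcoma cells was assessed by CellTiter-Glo after 48 h at 37 °C with titrated compound; concentration-effect curves were classified by fit quality and response size.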
KB-V1 MDR tox = kills drug-selected multidrug resistant KB-V1 cells; KB-V1 MDR cells viability, CellTiter-Glo, 72 h; Potency, µM (titrated, usually from 46.1 µM), most hits filed as cytotoxic; 400,000 tested, 3.4% active; also: nearly all actives have a fitted effect of over 60% in size
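KB-V1 MDR subline cells in DMEM (phenol-red free, 10% FBS) exposed to compounds in qHTS concentration series for 72 h at 37 degrees C. Viability read by CellTiter-Glo luminescence; concentration-effect curves fitted after normalization and correction.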
DT40 TDP1 no CPT = qHTS for Inhibitors of human tyrosyl-DNA phosphodiesterase 1 (TDP1): qHTS in cells in absence of CPT | DT40 Tdp1-/- hTDP1 cells, no CPT, ATP luminescence, 48 h | Potency, µM (titrated, usually from 46.2 µM), inactives show at the highest dose activity change, negative = growth inhibition, hits mostly inhibitors | 420,000 tested, 15% active | AID 686978, 2013; also: nearly all actives have a fitted effect of over 55% in size
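No-CPT arm: Tdp1-/-;hTDP1 DT40 cells (400/well) plus compounds, incubated ≥48 hr at 37 °C. Readout CellTiter-Glo luminescence.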
KB-3-1 cytotox = kills parental KB-3-1 adenocarcinoma cells; Potency, µM (series often up to 46.1 µM), usual class: cytotoxic; 400,000 tested, 1.4% active; AID 1347075; KB-3-1 viability, CellTiter-Glo ATP luminescence, 72 h; also: nearly all actives have a fitted effect of over 60% in size
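Here the drug-naive KB-3-1 line serves as comparator for MDR sub-line selectivity; cells received compound titrations, 72 h at 37 °C, then CellTiter-Glo readout.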
DT40 TDP1 CPT = growth inhibition of DT40 Tdp1-/-;hTDP1 cells with camptothecin (screen for TDP1 inhibitors) | 420,000 tested, 12% active | chicken DT40 Tdp1-/-;hTDP1 cells + 20 nM CPT, ATP luminescence, 48 h | AID 686979 | Potency, µM (titrated, usually from 46.2 µM), for inactives: at the highest dose activity change, negative = growth inhibition, hits mostly inhibitors; also: nearly all actives have a fitted effect of over 55% in size
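Chicken DT40 Tdp1-/- cells stably complemented with human TDP1 were seeded at 400 cells/well in medium containing 20 nM camptothecin, exposed to pin-transferred compounds, and grown at 37 °C for at least 48 hr. Viability was read as ATP luminescence.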
* = called active by the depositor; i = inactive; ? = inconclusive; nt = no result shown; [ ] = dose if it differs, or a comment. Compounds with a hit are over-represented: about 19% of the library has one in this group of screens. Calls follow the shape of the dose curve; as a rule, active = well fitted curve in the direction sought with a large enough effect; inconclusive = small, poorly fitted or top-dose-only effect, or another doubt; inactive = no such curve, though single readings can be large; an effect the other way counts as inactive or inconclusive. Unless noted, % is scaled to controls: 0 for no effect and ±100 for the full control effect; potency is read from the fitted curve at half-maximal effect.

SMILES | HT1080-NT tox | HT1080 IDH1KD tx | KB-V1 MDR tox | DT40 TDP1 no CPT | KB-3-1 cytotox | DT40 TDP1 CPT
C#CCN(C[C@H]1[C@H](OC(=O)NCc2ccco2)[C@H](OC(=O)NCc2ccco2)C[C@@H](C(=O)OC)[C@H]1C(=O)OC)S(=O)(=O)c1ccc(C)cc1 | -5% | -5% | i | ? | i | 21µM*
CC(Sc1nnc(-c2cccnc2)o1)C(=O)NC1CCCCC1 (centres undefined) | 18% | 0% | i | 0% | i | -2%
COc1ccc(NC(=O)CN(C)C(=O)c2cn(-c3ccccc3)nc2-c2ccc(Cl)cc2)cc1 | ? | ? | 23µM* | 15µM* | ? | ?
Cc1cccc(OCC(=O)Nc2cc(C)c(O)c(-c3nc4ccccc4o3)c2)c1 | nt | nt | i | ? | i | 11µM*
O=C(CN1C(=O)S/C(=C/c2ccncc2)C1=O)Nc1ccccc1 | -5% | 0% | i | ? | i | 23µM*
COc1ccc(CN2CCC2(C)C(=O)NCCNC(C)=O)c2ccccc12 (centres undefined) | 12% | 8% | i | 1% | i | 8%
Cc1ccc2c(c1)C1(SC(C)C(=O)N1c1ccc(Cl)cc1)C(=O)N2 (centres undefined) | -16% | -29% | ? | 4.1µM* | i | 6.5µM*
CSc1ccc(/C=C2\C=Cc3ccccc32)cc1 | nt | nt | i | ? | i | 5%
O=C(O)c1ccccc1-c1ccc(C(F)(F)F)cc1 | nt | nt | nt | -9% | nt | 3%
O=C1CCC(C(=O)Nc2cc(C(F)(F)F)ccc2-n2cncn2)=NN1 | -5% | 2% | i | -3% | i | -4%
O=C(C1CC1)N1CCN(c2ccnc3cc(Cl)ccc23)CC1 | 10% | 8% | i | ? | i | ?
CCOC(=O)c1ccc(NC(=O)CSc2nc3cc4ccccc4cc3[nH]2)cc1 | nt | nt | i | 18µM* | i | 23µM*
Cc1nc(-c2ccccn2)sc1C(=O)O | 10% | 13% | i | -1% | i | -2%
CC1CCc2nn(CC(=O)NC3CCCC(C)C3C)cc2C1 (centres undefined) | 3% | 9% | i | ? | i | ?
Cc1ccc(C)c(N2CCN(C(=O)c3cc4cc5ccc(C)cc5nc4s3)CC2)c1 | nt | nt | ? | 6% | i | ?
Cc1cccc(C)c1NC(=O)CSc1nc2ncccc2o1 | nt | nt | i | -20% | i | 0%
Cc1ccccc1C(=O)N1CC/C(=N\OS(=O)(=O)O)c2ccc(Cl)cc21 | nt | nt | nt | -3% | nt | -24%
O=c1cc(-c2ccccc2Cl)oc2c([N+](=O)[O-])c(O)cc(O)c12 | -29% | -29% | i | 26µM* | i | 23µM*
CCCCCCCCNC(=O)c1cccnc1SCC(=O)Nc1ccccc1OC | -9% | -13% | ? | 21µM* | i | ?
CCN(CC)CCn1c(SCC(=O)Nc2cccc(OC)c2)nc2c(sc3ccccc32)c1=O | ? | ? | i | 4.6µM* | i | 18µM*
COc1cccc(-c2cc(=O)c3cc(NC(=O)c4ccc(N(C)C)cc4)ccc3[nH]2)c1 | 1.3µM* | 0.73µM* | i | 1µM* | i | 0.92µM*
Cc1ccccc1NC(=O)c1ccc(F)c(S(=O)(=O)NC2CCCC2)c1 | nt | nt | nt | -10% | nt | 6%
COCCN1C(=O)/C(=C/c2ccc(OCc3ccc(C(=O)O)cc3)c(OC)c2)SC1=Nc1ccccc1 | -22% | -17% | 21µM* | 21µM* | i | 23µM*
COc1cc2c(cc1OC)OC(C)(C)C=C2 | nt | nt | nt | -6%[9.04 µM] | nt | 6%[9.04 µM]
c1ccc(CN2CCN(c3ncnc4c3cnn4-c3ccccc3)CC2)cc1 | nt | nt | i | 18µM* | i | 16µM*
SMILES | HT1080-NT tox | HT1080 IDH1KD tx | KB-V1 MDR tox | DT40 TDP1 no CPT | KB-3-1 cytotox | DT40 TDP1 CPT
COc1ccc(N(Cc2cc3cccc(C)c3[nH]c2=O)S(=O)(=O)c2ccc(Cl)cc2)cc1 | 1% | 2% | i | 23µM* | i | ?
CCOC(=O)c1ccccc1NC(=O)COC(=O)CN1C(=O)NC2(CCCC2)C1=O | 0% | 1% | i | ? | i | -34%
CSc1ccc(OC2(C)CCN(Cc3ccc4c(c3)OCCO4)C2)cc1 (centres undefined) | -25% | -5% | i | ? | i | 26µM*
Cn1nc(C(F)(F)F)c(C#N)c1N1CCN(c2ccc(F)cc2)CC1 | -7% | -11% | ? | 21µM* | ? | ?
Nc1ccccc1CNc1nc(NCCO)nc2c1ncn2CCN1CCOCC1 | 1% | -6% | i | -16% | i | 12%
O=C(N/N=C/c1ccccn1)c1cc(-c2ccc(Cl)s2)[nH]n1 | ? | ? | i | 16µM* | i | 23µM*
O=C1C=CC(=O)N1c1ccccc1N1C(=O)C=CC1=O | 6.5µM* | 5.8µM* | 26µM* | 0.58µM* | ? | 0.92µM*
CCCCNC(=O)C[C@@H]1C[C@@]2(C(=O)OCC)CCCC=C2N(Cc2ccccc2)C1=O | 8% | 8% | ? | ? | i | ?
Cn1c2c(c(=O)[nH]c1=O)C(c1ccc(O)cc1)C1=C(N2)c2ccccc2C1=O (centres undefined) | -6% | -27% | i | 23µM* | i | 10µM*
O=c1c2ccccc2nc(-c2ccccc2)n1Cc1ccco1 | 8% | 18% | 12µM* | ? | i | -16%
O=[N+]([O-])c1cccc(S(=O)(=O)NCc2ccncc2)c1 | ? | -14% | ? | 2.3µM* | i | 2.3µM*
CCOCCCNC(=O)/C(C#N)=C/c1ccc(-c2ccc(S(=O)(=O)N3CCOCC3)cc2)o1 | -13% | -1% | 16µM* | 8.2µM* | i | 12µM*
CSCCC(NC(=O)COc1ccccc1)C(=O)N1CCN(C(C)=O)CC1 (centres undefined) | 5% | 1% | i | 11% | ? | -3%
